# Assay results as given in article PMC7862700, “An all-to-all approach to the identification of sequence-specific readers for epigenetic DNA modifications on cytosine”.
# How the values were obtained:
# Test in all cases: DAPPL (digital affinity profiling via proximity ligation, sequencing); 10 mM Tris-HCl pH 7.5, 50 mM NaCl, 1 mM DTT, 4% glycerol, room temperature, 30 min; GST-TFs on glutathione beads, 16-mer random dsDNA library, 0.1% formaldehyde crosslink after washing; high values mean tight binding
# ELK3 = target: T1, ELK3 (Homo sapiens, UniProt P41970 1-407); conditions: protein: recombinant; tags: N-terminal GST; dsDNA, one strand shown
# T1 sequence: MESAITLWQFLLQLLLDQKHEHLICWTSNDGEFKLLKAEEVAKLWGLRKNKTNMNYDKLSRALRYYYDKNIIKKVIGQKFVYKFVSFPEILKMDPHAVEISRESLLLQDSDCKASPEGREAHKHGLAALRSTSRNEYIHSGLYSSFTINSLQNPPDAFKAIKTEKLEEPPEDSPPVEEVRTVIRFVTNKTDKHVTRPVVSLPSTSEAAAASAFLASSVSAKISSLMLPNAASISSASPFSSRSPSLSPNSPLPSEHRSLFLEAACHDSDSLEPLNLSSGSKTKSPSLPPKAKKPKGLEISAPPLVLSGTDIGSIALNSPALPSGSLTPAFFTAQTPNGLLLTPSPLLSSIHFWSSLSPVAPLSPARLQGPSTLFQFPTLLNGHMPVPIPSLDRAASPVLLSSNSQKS
# In short: (§1)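 Sequencing on an Illumina NextSeq500 followed washing, crosslinking with 0.1% formaldehyde, proximity ligation (BsaI/T4 ligase, 1 h, 37 °C) and PCR amplification of pools that had been incubated for 30 min at room temperature with 200 nmole of a random double-stranded 16-mer DNA library in Tris/NaCl/DTT/glycerol buffer. Each pool held DNA-barcoded human transcription factors, expressed in yeast as GST fusions and captured on glutathione beads, plus a tag-only sample. Binding signal is a hexamer's read frequency for a factor divided by its frequency in the tag-only sample.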
# HSF1 = HSF1 (Homo sapiens, UniProt Q00613 1-529); conditions: protein: recombinant; tags: N-terminal GST; chain copies: 3; dsDNA, one strand shown
# In short: as §1
# CRX = CRX (Homo sapiens, UniProt O43186 1-299); conditions: protein: recombinant; tags: N-terminal GST; dsDNA, one strand shown
# In short: as §1
# ERF = target: T2, ERF (Homo sapiens, UniProt P50548 1-548); conditions: protein: recombinant; tags: N-terminal GST; dsDNA, one strand shown
# T2 sequence: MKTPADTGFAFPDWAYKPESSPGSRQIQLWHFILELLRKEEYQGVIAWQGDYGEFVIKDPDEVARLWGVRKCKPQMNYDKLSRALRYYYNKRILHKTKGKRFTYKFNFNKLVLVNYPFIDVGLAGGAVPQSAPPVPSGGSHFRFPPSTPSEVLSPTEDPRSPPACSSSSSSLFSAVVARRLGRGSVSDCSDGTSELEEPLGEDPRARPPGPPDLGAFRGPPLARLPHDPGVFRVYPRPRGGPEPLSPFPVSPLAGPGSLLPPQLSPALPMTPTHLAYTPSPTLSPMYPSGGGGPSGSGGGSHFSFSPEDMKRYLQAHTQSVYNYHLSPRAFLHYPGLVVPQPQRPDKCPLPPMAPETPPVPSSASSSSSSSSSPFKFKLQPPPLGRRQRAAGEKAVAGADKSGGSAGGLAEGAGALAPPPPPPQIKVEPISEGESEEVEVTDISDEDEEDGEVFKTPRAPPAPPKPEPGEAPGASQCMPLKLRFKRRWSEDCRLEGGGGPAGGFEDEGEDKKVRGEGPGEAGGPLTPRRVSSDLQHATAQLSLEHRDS
# In short: as §1
# EHF = target: T3, EHF (Homo sapiens, UniProt Q9NZC4 1-300); conditions: protein: recombinant; tags: N-terminal GST; dsDNA, one strand shown
# T3 sequence: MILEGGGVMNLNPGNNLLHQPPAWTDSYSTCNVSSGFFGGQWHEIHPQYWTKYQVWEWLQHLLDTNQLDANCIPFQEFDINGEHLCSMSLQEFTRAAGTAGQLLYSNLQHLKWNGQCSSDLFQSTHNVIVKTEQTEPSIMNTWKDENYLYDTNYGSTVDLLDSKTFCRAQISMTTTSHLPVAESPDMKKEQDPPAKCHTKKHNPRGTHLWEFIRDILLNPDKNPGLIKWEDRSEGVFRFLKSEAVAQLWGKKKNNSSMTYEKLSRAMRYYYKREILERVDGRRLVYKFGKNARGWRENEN
# In short: as §1
# ETV7 = target: T4, ETV7 (Homo sapiens, UniProt Q9Y603 1-341); conditions: protein: recombinant; tags: N-terminal GST; dsDNA, one strand shown
# T4 sequence: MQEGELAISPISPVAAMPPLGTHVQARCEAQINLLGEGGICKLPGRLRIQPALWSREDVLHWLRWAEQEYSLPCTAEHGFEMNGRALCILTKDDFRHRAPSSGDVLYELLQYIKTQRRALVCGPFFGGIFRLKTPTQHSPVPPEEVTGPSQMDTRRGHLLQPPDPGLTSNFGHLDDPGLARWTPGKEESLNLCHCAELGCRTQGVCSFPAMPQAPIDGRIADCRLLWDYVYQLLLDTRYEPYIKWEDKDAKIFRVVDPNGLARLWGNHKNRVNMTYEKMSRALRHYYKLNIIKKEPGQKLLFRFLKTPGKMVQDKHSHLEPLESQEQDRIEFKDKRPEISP
# In short: as §1
# ETV3 = target: T5, ETV3 (Homo sapiens, UniProt P41162-2 1-143); conditions: protein: recombinant; tags: N-terminal GST; dsDNA, one strand shown
# T5 sequence: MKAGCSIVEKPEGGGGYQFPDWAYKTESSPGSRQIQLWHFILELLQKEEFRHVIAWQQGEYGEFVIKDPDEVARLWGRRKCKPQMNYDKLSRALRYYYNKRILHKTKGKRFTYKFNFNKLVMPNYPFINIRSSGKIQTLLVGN
# In short: as §1
# HSF1, sequence (Q00613 whole entry): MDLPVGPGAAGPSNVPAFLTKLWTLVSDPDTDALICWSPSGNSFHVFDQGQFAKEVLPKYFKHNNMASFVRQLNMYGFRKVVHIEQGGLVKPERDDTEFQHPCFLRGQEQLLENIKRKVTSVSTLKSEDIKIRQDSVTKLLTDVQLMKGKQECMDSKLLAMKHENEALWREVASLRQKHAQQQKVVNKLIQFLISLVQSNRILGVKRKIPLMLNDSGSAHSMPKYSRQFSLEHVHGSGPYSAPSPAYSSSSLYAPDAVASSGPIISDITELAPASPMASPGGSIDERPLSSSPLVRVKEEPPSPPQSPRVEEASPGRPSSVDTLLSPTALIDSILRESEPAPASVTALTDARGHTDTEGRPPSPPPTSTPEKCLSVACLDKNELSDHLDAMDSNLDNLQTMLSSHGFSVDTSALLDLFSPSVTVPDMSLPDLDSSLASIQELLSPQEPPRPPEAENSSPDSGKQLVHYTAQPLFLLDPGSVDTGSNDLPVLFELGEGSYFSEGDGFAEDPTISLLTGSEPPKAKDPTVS
# CRX, sequence (O43186 whole entry): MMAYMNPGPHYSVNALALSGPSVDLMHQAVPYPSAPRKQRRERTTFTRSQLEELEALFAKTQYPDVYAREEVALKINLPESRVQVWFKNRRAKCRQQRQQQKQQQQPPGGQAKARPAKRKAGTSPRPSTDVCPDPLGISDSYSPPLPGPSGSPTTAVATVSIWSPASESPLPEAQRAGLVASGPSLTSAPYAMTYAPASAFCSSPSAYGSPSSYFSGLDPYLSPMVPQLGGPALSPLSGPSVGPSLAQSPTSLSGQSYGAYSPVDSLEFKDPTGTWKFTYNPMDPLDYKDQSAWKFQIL
sequence,measurement,setting,value
GATAAG,binding signal,ELK3,"1.02 fold enrichment (6-mer frequency, TF over GST control)"
same,binding signal,HSF1,"1.29 fold enrichment (6-mer frequency, TF over GST control)"
same,binding signal,CRX,"1.77 fold enrichment (6-mer frequency, TF over GST control)"
CCAAGA,binding signal,HSF1,"1.03 fold enrichment (6-mer frequency, TF over GST control)"
same,binding signal,ERF,"1.01 fold enrichment (6-mer frequency, TF over GST control)"
AGAATC,binding signal,HSF1,"1.74 fold enrichment (6-mer frequency, TF over GST control)"
same,binding signal,CRX,"1.21 fold enrichment (6-mer frequency, TF over GST control)"
TTAGTC,binding signal,HSF1,"1.17 fold enrichment (6-mer frequency, TF over GST control)"
same,binding signal,CRX,"1.57 fold enrichment (6-mer frequency, TF over GST control)"
ATTAGA,binding signal,HSF1,"1.45 fold enrichment (6-mer frequency, TF over GST control)"
same,binding signal,CRX,"1.95 fold enrichment (6-mer frequency, TF over GST control)"
GCGAAG,binding signal,EHF,"1 fold enrichment (6-mer frequency, TF over GST control)"
same,binding signal,HSF1,"1.15 fold enrichment (6-mer frequency, TF over GST control)"
AGCGAA,binding signal,EHF,"1.06 fold enrichment (6-mer frequency, TF over GST control)"
same,binding signal,HSF1,"1.02 fold enrichment (6-mer frequency, TF over GST control)"
CAGAAC,binding signal,HSF1,"1.62 fold enrichment (6-mer frequency, TF over GST control)"
same,binding signal,ETV7,"1.03 fold enrichment (6-mer frequency, TF over GST control)"
CGAGAA,binding signal,HSF1,"3.31 fold enrichment (6-mer frequency, TF over GST control)"
same,binding signal,CRX,"1.27 fold enrichment (6-mer frequency, TF over GST control)"
same,binding signal,ETV7,"1.01 fold enrichment (6-mer frequency, TF over GST control)"
GAAAGT,binding signal,HSF1,"1.26 fold enrichment (6-mer frequency, TF over GST control)"
same,binding signal,ETV7,"1 fold enrichment (6-mer frequency, TF over GST control)"
TTCGGG,binding signal,HSF1,"1.58 fold enrichment (6-mer frequency, TF over GST control)"
same,binding signal,CRX,"1 fold enrichment (6-mer frequency, TF over GST control)"
same,binding signal,ETV3,"1.03 fold enrichment (6-mer frequency, TF over GST control)"
GGAATA,binding signal,HSF1,"1.44 fold enrichment (6-mer frequency, TF over GST control)"
same,binding signal,CRX,"1.02 fold enrichment (6-mer frequency, TF over GST control)"
same,binding signal,ERF,"1.02 fold enrichment (6-mer frequency, TF over GST control)"
GGATAA,binding signal,HSF1,"1.2 fold enrichment (6-mer frequency, TF over GST control)"
same,binding signal,CRX,"1.75 fold enrichment (6-mer frequency, TF over GST control)"
AATCGT,binding signal,HSF1,"1.01 fold enrichment (6-mer frequency, TF over GST control)"
same,binding signal,CRX,"1.15 fold enrichment (6-mer frequency, TF over GST control)"
GCGAAC,binding signal,HSF1,"1.03 fold enrichment (6-mer frequency, TF over GST control)"
same,binding signal,ERF,"1.05 fold enrichment (6-mer frequency, TF over GST control)"
same,binding signal,ETV7,"1.04 fold enrichment (6-mer frequency, TF over GST control)"
